Source: PubChem
In the library only some 3.1% were active in any assay of this set; here they are far more common.
Nrf2 inh: blocks Nrf2 signaling; hit rate 2.1% among 360,000; A549 ARE-Fluc reporter, luciferase luminescence, 18-24 h; Potency, µM (series often up to 46 µM), inactives show at the top dose activity change, negative = inhibition, hits mostly inhibitors; also: % is scaled to controls: 0 for no effect and ±100 for the full control effect; nearly all actives have a fitted effect of over 60% in size
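Concentration-response testing used A549 ARE_Fluc cells at 5000 cells/well. Following an 18-24 h compound incubation, viability was read by fluorescence (Ex 405/Em 525) and luciferase output by luminescence.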
A549 tox: A549 cytotoxicity, counter-screen for Nrf2 inhibitors; A549 ARE-Fluc cells, CellTiter-Fluor viability, 18-24 h; Potency, µM (doses to about 46 µM), inactives show top-dose activity change, negative = cytotoxicity, usual class: inhibitors; hit rate 0.16% among 390,000; also: % is scaled to controls: 0 for no effect and ±100 for the full control effect
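A549 ARE_Fluc cells in 5% FBS OPTI-MEM were exposed to compounds in concentration-response for 18-24 h at 37 deg C. Viability was read by CellTiter-Fluor fluorescence (Ex 405/Em 525) after 30 min, before the luciferase read.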
TrxR1 substrate: substrates of rat thioredoxin reductase 1. hit rate 0.01% among 390,000. Potency, µM (top dose mostly 114 µM), without a hit: at the top dose activity change, negative = substrate turnover. purified TrxR1 substrate turnover, NADPH consumption readout. AID 588456. O89049; also: % is scaled to controls: 0 for no effect and ±100 for the full control effect; nearly all actives have a fitted effect of over 50% in size
Target sequence (O89049 whole entry, looked up): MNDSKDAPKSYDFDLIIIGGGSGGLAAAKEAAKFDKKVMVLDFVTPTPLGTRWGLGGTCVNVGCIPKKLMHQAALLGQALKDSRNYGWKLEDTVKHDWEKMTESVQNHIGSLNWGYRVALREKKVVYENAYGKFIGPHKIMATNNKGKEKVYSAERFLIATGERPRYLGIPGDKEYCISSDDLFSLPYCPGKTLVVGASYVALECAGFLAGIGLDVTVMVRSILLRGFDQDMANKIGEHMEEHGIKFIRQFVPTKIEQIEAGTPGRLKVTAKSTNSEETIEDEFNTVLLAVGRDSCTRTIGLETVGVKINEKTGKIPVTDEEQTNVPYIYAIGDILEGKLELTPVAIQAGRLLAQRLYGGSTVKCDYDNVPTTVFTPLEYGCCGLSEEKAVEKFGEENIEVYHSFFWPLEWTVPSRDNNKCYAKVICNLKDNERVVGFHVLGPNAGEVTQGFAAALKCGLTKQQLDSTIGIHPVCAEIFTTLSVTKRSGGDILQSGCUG
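Rat TrxR1, dispensed at 90 nM, was prereduced with 400 uM NADPH (final) for 5 min at ~22 deg C, then incubated with compound 15 min before 400 uM selenite. A first-read NADPH fluorescence drop versus no-compound background flagged substrates.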
rTrxR1 inhibitor: rat TrxR1 inhibition | O89049 | recombinant rTrxR1, NADPH fluorescence consumption, selenite substrate | Potency, µM (series often up to 114 µM), for inactives: at the top dose activity change, negative = inhibition, usual class: inhibitors | hit rate 1% among 390,000; also: % is scaled to controls: 0 for no effect and ±100 for the full control effect; nearly all actives have a fitted effect of over 65% in size
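Rat TrxR1 (90 nM in the dispensed reagent) was pre-reduced with 400 uM NADPH for 5 min at room temperature, then incubated with compound for 15 min. After 400 uM selenite was added, NADPH fluorescence (Ex 340/Em 450 nm) was followed for 8 min.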
Mito fusion act: blocks mitochondrial division or promotes mitochondrial fusion; S. cerevisiae fusion-defective mutant growth rescue, CellTiterGlo 48 h; Potency, µM (highest dose often 46.1 µM), for inactives: at the top dose growth rescue (activation), hits mostly activators; hit rate 0.23% among 320,000; AID 485298; also: % of control where 0% means no effect; nearly all actives have a fitted effect of over 45% in size
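Growth-rescue viability read-out: after 48 h at the non-permissive 37C in glycerol/ethanol YPEG, yeast mitochondrial fusion mutants are measured by CellTiterGlo luminescence; compounds (23 nl pinned per well) restoring growth score as division inhibitors or fusion activators.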
mIDH1 inhibitor: blocks human mutant IDH1 R132H enzyme. IDH1-R132H enzyme, NADPH consumption, diaphorase/resazurin fluorescence. Potency, µM (titrated, usually from 76.6 µM), inactives show at the top dose activity change, negative = inhibition, hits mostly inhibitors. AID 602179. hit rate 0.093% among 390,000; also: % is scaled to controls: 0 for no effect and ±100 for the full control effect; nearly all actives have a fitted effect of over 65% in size
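IDH1-R132H (0.5 ug/mL) preincubated 30 min with compound, then NADPH (0.016 mM) and alpha-KG (2 mM) added; 80 min at RT, pH 7.5. Remaining NADPH coupled via diaphorase/resazurin to fluorescence (540/590 nm); concentration-response curves normalized to no-enzyme control.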
* hit, by the source's call; ? = inconclusive; / = no result given; [ ] = another dose, or the depositor's remark. Calls follow the shape of the dose curve; as a rule, active = well fitted curve in the direction sought with a large enough effect; inconclusive = small, poorly fitted or top-dose-only effect, or another doubt; inactive = no such curve, though single readings can be large; an effect the other way counts as inactive or inconclusive. Potency is read from the fitted curve at half-maximal effect.

SMILES	Nrf2 inh	A549 tox	TrxR1 substrate	rTrxR1 inhibitor	Mito fusion act	mIDH1 inhibitor
CC(C)c1ccc(N2C(=O)/C(=C/N(C)C)SC2=S)cc1	6%	-15%	-10%	-4%	5%	13µM*
Nc1cc([N+](=O)[O-])cc(N)c1N	/	/	-12%	-16%	/	/
CCOC(=O)c1c(C)nc2c(c1-c1cc(OC)ccc1OC)C(=O)c1ccccc1-2	1%	-6%	2%	7%	-2%	0%
CCOc1ccc(-c2nnc(SCC(=O)Nc3cc(C)on3)o2)cc1	15µM*	-4%	4%[57.1 µM]	20%[57.1 µM]	-5%	-6%
CC(=O)c1cccc(Nc2nc(-c3sc(C)nc3C)cs2)c1	23µM*	-16%	6%[57.1 µM]	6%[57.1 µM]	6%	2%
CC(/C=C/c1ccco1)=N\NC(=O)c1cccc(Cl)c1	9%	-9%	-18%	?	7%	-1%
CCCCn1c(N)nc2ccccc21	-2%	-4%	11%	16%	4%	0%
COc1cc(/C=C2/CCc3ccccc3C2=O)cc(OC)c1OC	15µM*	-17%	-15%	-23%	13%	4%
O=C(Nc1cc(-c2nc3ccccc3o2)ccc1Cl)c1ccc(N2CCCCC2)c([N+](=O)[O-])c1	17%	0%	-1%	15%	/	-2%
CCOc1ccccc1N1CCN(C(=O)c2cc(-c3cc(OC)ccc3OC)nc3ccccc23)CC1	21µM*	-7%	-10%	-16%	-7%	0%
Cc1ccc2cc(CN(Cc3ccco3)C(=O)NCc3ccccc3)c(=O)[nH]c2c1C	?	-19%	-4%	-8%	10%	9%
Cc1ccc(OCc2cc(C(=O)N3CCCCCCC3)no2)cc1C	?	0%	-2%	22%	-2%	-5%
COc1cccc(CNC(=O)Cn2nc3c(cc2=O)CCCC3)c1OC	/	2%	-7%[57.1 µM]	5%[57.1 µM]	/	-16%
CCOc1ccccc1NC(=O)Nc1ccc2nc(N3CCN(C)CC3)cc(C)c2c1	?	?	28%	17%	/	1%
CCN1/C(=C/c2ccc3cc(C)ccc3[n+]2C)Sc2ccc3sccc3c21	18µM*	-25%	-3%	30%	-35%	-6%
CCCc1cc(=O)oc2cc(C)c3c(C(C)(C)C)coc3c12	13%	12%	-3%	11%	/	-7%
CCSC1=C(C#N)C(c2ccc(Cl)cc2)C2=C(CCCC2=O)N1 (centres undefined)	21µM*	?	1%	5%	6%	0%
Cc1cccc2nc(-c3ccco3)c(Nc3ccccc3)n12	?	0%	111%	26%	27%	2%
CC(C)[C@H](NC(=O)OC(C)(C)C)c1nnc(S(=O)(=O)Cc2c(F)cccc2Cl)o1	-21%	-2%[1.84 µM]	10%	0.71µM*	-13%	17%
O=C(Nc1ccc(Cl)c(Cl)c1)N1N=CCC1c1ccccc1 (centres undefined)	16µM*	?	-5%[57.1 µM]	-2%[57.1 µM]	6%	4%
C=CCn1c(SCC(=O)N(CC)C2CCS(=O)(=O)C2)nc2scc(-c3ccccc3)c2c1=O (centres undefined)	-14%	0%	-8%	45µM*	/	2%
C=CCOc1ccc(CNc2ccc(NC(=O)CCC)cc2)cc1OCC	-15%	-10%	3%	7%	4%	3%
CCOC(=O)c1c(C)c(-c2ccccc2)n(CC(=O)NCc2cccc(OC)c2)c1C	?	-13%	14%	17%	/	6%
S=c1[nH]nc(-c2cc(-c3ccccn3)nc3ccccc23)o1	-17%	-12%	-8%	56µM*	-1%	-1%
CCC(C)NC(=O)CCSc1nc(-c2ccc(OC)cc2)cc(C(F)(F)F)n1 (centres undefined)	-16%	-9%	6%	20%	/	15%
Cc1ccc(CN(C)C(=O)c2cc(Br)c(Br)s2)o1	-17%	-9%	-4%	50µM*	16%	-9%
